AMA1-RON2 inh – qHTS for Inhibitors of AMA1-RON; Towards Development of Antimalarial Drug Lead: Primary Screen; Potency, µM (series often up to 58.2 µM), inactives show top-dose activity change, negative = inhibition, hits mostly inhibitors; actives 0.2% (n = 360,000); AlphaScreen AMA1-biotinylated RON2 peptide binding; Plasmodium falciparum AMA1 (3D7) - RON2 peptide interaction;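 also: 0% = vehicle wells and -100% = peptide control; nearly all actives have a fitted effect of over 45% in size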
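AMA1 (3D7) with his tag at 25 nM final met compounds first, then biotinylated RON2 peptide at 25 nM; detection used donor plus acceptor beads, 10 µg/mL apiece, read by AlphaScreen after 30 min at room temperature.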
HCV inhibitor – qHTS Assay for Inhibitors of Hepatitis C Virus (HCV); actives 3.4% (n = 340,000); Huh7.5.1 HCVcc-Cre infection, luciferase reporter, 44 h; AID 651820, 2012; Potency, µM (highest dose often 41.8 µM), inactives show at the highest dose activity change, negative = inhibition, actives largely listed as inhibitors
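Cells seeded at 1,000/well and cultured 4 h, then compounds added followed by HCVcc-Cre virus (~0.5 moi). After 44 h further culture, luciferase substrate was added, plates held 15 min at room temperature, and luminescence read for 15 sec.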
AmpC inh detg – qHTS Inhibitors of AmpC Beta-Lactamase (assay with detergent); actives 0.041% (n = 370,000); AmpC hydrolysis of nitrocefin, absorbance 480 nm, 0.01% Triton; P00811; Potency, µM (highest dose often 114 µM), inactives show top-dose activity change, negative = inhibition, usual class: inhibitors; AID 485294, 2010;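 also: 0% = no-compound wells and -100% = no-enzyme wells; nearly all actives have a fitted effect of over 25% in size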
Target sequence (P00811 whole entry, looked up): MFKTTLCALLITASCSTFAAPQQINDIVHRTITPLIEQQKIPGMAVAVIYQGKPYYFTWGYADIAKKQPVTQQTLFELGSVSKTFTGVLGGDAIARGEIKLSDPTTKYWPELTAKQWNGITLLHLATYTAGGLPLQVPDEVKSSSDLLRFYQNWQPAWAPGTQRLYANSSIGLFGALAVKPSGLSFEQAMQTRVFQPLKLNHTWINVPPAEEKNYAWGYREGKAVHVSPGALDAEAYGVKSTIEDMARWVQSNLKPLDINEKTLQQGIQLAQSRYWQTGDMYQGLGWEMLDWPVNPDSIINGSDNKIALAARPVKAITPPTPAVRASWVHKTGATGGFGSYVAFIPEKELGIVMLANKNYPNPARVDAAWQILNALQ
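AmpC (5.3 nM in the dispensed reagent) in 20 mM phosphate pH 7.0 with 0.01% (detergent screen) or 0.0001% Triton X-100 was preincubated with compounds for 15 min at room temperature. Nitrocefin was then added from an 800 uM solution, and hydrolysis was followed at 480 nm.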
AmpC no deterg – qHTS Inhibitors of AmpC Beta-Lactamase (assay without detergent); AmpC nitrocefin hydrolysis, absorbance 480 nm, 0.0001% Triton; AID 485341, 2010; Potency, µM (titrated, usually from 57.1 µM), for the others: at the top dose activity change, negative = inhibition, most hits filed as inhibitors; actives 0.52% (n = 330,000); P00811;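 also: plate controls were no compound for no effect and no enzyme for full effect; nearly all actives have a fitted effect of over 20% in size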
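20 mM phosphate pH 7.0 + 0.01% (detergent screen) or 0.0001% Triton X-100; 5.3 nM AmpC reagent; cpd preinc 15 min RT; nitrocefin (800 uM stock) to start; A480 q20 s × 4 min; Activity was normalised to no-enzyme and no-compound control wells.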
Pf growth 96h – Primary qHTS for delayed death inhibitors of the malarial parasite plastid, 96 hour incubation; P. falciparum luciferase reporter growth, 96 h; actives 6.9% (n = 320,000); Potency, µM (highest dose often 28.7 µM), inactives show at the top dose activity change, negative = inhibition, usual class: inhibitors; AID 504834, 2011
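P. falciparum expressing integrated firefly luciferase grown in erythrocytes (2% hematocrit, 0.05% parasitemia final) with compounds for 96 hours at 37 C, 5% CO2. Growth inhibition read as loss of luminescence after adding luciferase detection reagent.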
Pf growth 48h – Primary qHTS for delayed death inhibitors of the malarial parasite plastid, 48 hour incubation; P. falciparum luciferase growth in erythrocytes, 48 h; AID 504832, 2011; Potency, µM (doses to about 28.7 µM), for inactives: top-dose activity change, negative = inhibition, usual class: inhibitors; actives 5.9% (n = 310,000)
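Erythrocytes infected with P. falciparum carrying an integrated firefly luciferase reporter (2% hematocrit, 0.1% parasitemia final) were exposed to compounds in RPMI 1640 with 0.5% Albumax at 37 C, 5% CO2. Growth inhibition was scored as reduced luminescence.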
* hit, by the source's call; ? = inconclusive; nt = no result shown; [ ] = dose if it differs, or a comment. Shown are actives, neighbours in structure and some others; about 11% of the full set was active somewhere. Calls follow the shape of the dose curve; as a rule, active = well fitted curve in the direction sought with a large enough effect; inconclusive = small, poorly fitted or top-dose-only effect, or another doubt; inactive = no such curve, though single readings can be large; an effect the other way counts as inactive or inconclusive. Unless noted, % is scaled to controls: 0 for no effect and ±100 for the full control effect; potency is read from the fitted curve at half-maximal effect.

SMILES | AMA1-RON2 inh | HCV inhibitor | AmpC inh detg | AmpC no deterg | Pf growth 96h | Pf growth 48h
O=C1CN(C(=O)c2ccc(S(=O)(=O)N3CCCC3)cc2)C(c2ccccc2)c2cc(Cl)ccc2N1 (stereo not drawn) | nt | nt | 1% | nt | nt | nt
O=c1cc(-c2ccccc2)[nH]n1-c1nc2ccccc2s1 | 72% | 1% | 0% | -59% | 5.2µM* | 16%
Cc1ccccc1-c1nc(CN(Cc2c(C)nn(C)c2C)C2CC2)c(C)o1 | -12% | ? | -1% | 256% | 37% | 12µM*
COC(=O)c1cc2sc(C)cc2n1Cc1ccc(Br)cc1F | nt | nt | 22% | nt | nt | nt
Cn1c(=O)c2c(nc(NC3CCCCC3)n2CC(O)COc2ccccc2)n(C)c1=O (stereo not drawn) | -10% | 0% | -10% | 3% | 14% | 10µM*
CCC(C)NC(=O)c1cc(CC(C)C)on1 (stereo not drawn) | 0% | 8% | -6% | -6% | 12µM* | 41%
Nc1c2c(nc3c1CCC3)CCCC2 | nt | nt | -1% | -10% | 3.8µM* | 4.8µM*
Cn1nc(C(=O)Nc2cccc(Cl)c2)cc1C(=O)Nc1cccc(Cl)c1 | -2% | -12% | -4% | 16µM* | -2% | ?
CC(c1nc2ccccc2c(=O)[nH]1)N(C)c1ccc2ccccc2c1 (stereo not drawn) | 12% | 3% | -13% | -20% | 15µM* | 6.6µM*
COc1ccc(CCN2C(=O)c3oc4cc(C)cc(C)c4c(=O)c3C2c2ccc(F)cc2)cc1OC (stereo not drawn) | nt | nt | 9% | nt | nt | nt
CCN(CC)CCNC(=O)c1ccc(NC(=O)c2ccc(F)cc2)cc1 | 3% | -16% | -6% | -32% | 9% | ?
Cc1cccc(N2C(=O)N3[C@H](c4ccc(Cl)cc4)[C@@H]4C(=O)N(C5CCCCC5)C(=O)[C@@H]4[C@]3(Cc3ccc(Cl)cc3)C2=O)c1 | 15% | 41% | -8% | -1% | ? | ?
Cc1c2cnn(CC(=O)Nc3cccc(C(F)(F)F)c3)c(=O)c2c(C)n1Cc1ccccc1Cl | nt | nt | 3% | nt | nt | nt
CC(C)(CNC(=O)CCC1CCCC1)CNC(=O)CCC1CCCC1 | 0% | 4% | 0% | 146% | 10µM* | ?
COc1ccc(-n2nc([N+](=O)[O-])c(=NCCc3ccc(OC)c(OC)c3)n2O)cc1 | -17% | 13µM* | -1% | -3% | 0% | 6%
COC(=O)CCC(=O)OC1(C)C(=O)C=C2C=C(C3CC3)N(CCN3CCOCC3)C=C2C1=O (stereo not drawn) | 1% | 16% | -6% | 28% | 54% | ?
Cc1cc(CN2CCN(CC(=O)Nc3cc(C(F)(F)F)ccc3-n3cncn3)CC2)no1 | 13%[11.6 µM] | -1% | ? | 92% | 4.1µM* | 10µM*
O=C(Nc1ccc(C2=NCCN2)cc1)c1ccc(C(=O)Nc2ccc(C3=NCCN3)cc2)c(Cl)c1 | -9% | 8% | -5% | -4% | ? | 0.52µM*
COc1ccc2cc(C#N)c(N3CCN(C(=O)c4ccccc4C)CC3)nc2c1 | 3% | ? | 1% | 104% | 31% | ?
Cn1nccc1C(=O)N1CCCC(C(=O)c2ccc(C(F)(F)F)cc2)C1 (stereo not drawn) | 7% | ? | -11% | 39% | 15µM* | 28%
COc1cc2c(cc1OC)CN(Cc1cc(=O)oc3c(C)c(C)ccc13)CC2 | -20% | ? | -4% | 16% | 13µM* | -27%
O=C(NCCCC1CCCC1)C1CCC(=O)N(Cc2cccc(C(F)(F)F)c2)C1 (stereo not drawn) | 25% | -6% | -9% | 191% | 12µM* | 3%
COc1ccc(Cl)cc1NC(=O)C1CCN(c2ncnc3c2nc2n3CCCCC2)CC1 | nt | nt | 19% | nt | nt | nt
Cc1cc(NC(=O)c2cc(CC(C)C)on2)no1 | -1% | 7% | ? | -8% | 13% | 82%
CC(=O)N1CCCc2cc(S(=O)(=O)N3CCCC(C(=O)Nc4cccc(Cl)c4C)C3)ccc21 (stereo not drawn) | nt | nt | 2% | nt | nt | nt
SMILES | AMA1-RON2 inh | HCV inhibitor | AmpC inh detg | AmpC no deterg | Pf growth 96h | Pf growth 48h
O=[N+]([O-])c1ccc(C[n+]2ccc(Cc3ccccc3)cc2)cc1 | -5% | 5% | 1% | -10% | 35% | 3.7µM*
COc1ccc(N=C2NN=C(c3c(C)[nH]c4ccccc34)CS2)cc1 | ? | ? | ? | 3% | ? | ?
COc1nc(N2CCOCC2)nc(C)c1[N+](=O)[O-] | 8%[11.6 µM] | -5% | 3% | -16% | 12µM* | -2%
ON(CCc1ccccn1)Cc1ccccc1 | 41% | 8% | nt | nt | nt | nt
O=C(NCc1ccco1)c1cnn2c(C(F)(F)F)cc(-c3cccs3)nc12 | -2% | -15% | ? | -21% | 9.3µM* | ?
COc1ccccc1CN(Cc1cccnc1)S(=O)(=O)c1ccc(-n2cnnn2)c(OC)c1 | -5% | 8% | 0% | 103% | 8.3µM* | ?
CCOc1ccccc1NC(=O)N1CCN(C)c2ncccc21 | nt | nt | 9% | nt | nt | nt
CNc1ccc(C(=O)N2CCN(S(=O)(=O)c3ccc4c(c3)OCCCO4)CC2)cc1[N+](=O)[O-] | 6% | ? | ? | 88% | 12µM* | ?
COc1ccc(S(=O)(=O)Nc2nc3ccccc3nc2NCC2CCCO2)cc1 (stereo not drawn) | 12% | 20% | -5% | -31% | 9% | 8%
O=C(CN1CCCc2ccccc21)Nc1cc(S(=O)(=O)N2CCCC2)ccc1Cl | -5% | ? | -11% | -51% | 8.3µM* | 13µM*
CCNC(=O)c1c(NC(=O)c2nc(S(=O)(=O)CC)ncc2Cl)sc2c1CCCC2 | nt | nt | -7% | nt | nt | nt
CC(C)(C)c1ccc(OCC(=O)N2CCN(c3ccccn3)CC2)cc1 | 13% | -15% | -5% | 56% | ? | ?
CC(=O)Nc1ccc2nc3c(=O)n(C)c(=O)n(C)c3nc2c1C | nt | nt | 15% | nt | nt | nt
O=C(/C=C/c1ccccc1)NC(NC(=S)Nc1cc(Cl)ccc1Cl)C(Cl)(Cl)Cl (stereo not drawn) | 10% | ? | -11% | -44% | 10µM* | ?
Cc1ccc(NC(=O)Nc2nnc(N3CCCC3)s2)cc1C | nt | nt | -5% | nt | nt | nt
CN(C)c1ccc(/C=C/c2nc(-c3ccccc3O)n(-c3ccccc3)n2)cc1 | nt | nt | 23% | nt | nt | nt

High-throughput results (PubChem BioAssay)
